SMILES strings stand for the structures. About 310 (2.8%) of roughly 11,000 compounds were called active. No stated cut-off is given here; in the data, active means activity change below about -85%; inactive means the rest. Many of the other results were omitted from the sample, so actives are more common in it than they were.

The subject of the assay is intestinal alkaline phosphatase [Mus musculus]. Briefly: activators of mouse IAP, confirmation, biochemical, luminescence, single concentration (AID 434970). The note with it: purified mouse IAP, CDP-Star luminescence, 30 min, at 10 µM; activation factor: measured here: IAP activation factor, stronger effect = higher value; activity change, negative = activation: stronger effect = lower value.
In the case of `CCOc1cc(/C=N\NC(=O)c2ccc(NC(=O)CC)cc2)ccc1OC(=O)c1ccccc1`, the activation factor is 1.02 and the activity change, negative = activation is -1.9% (inactive).
For the compound `Cc1ccc(NC(=O)CN(C)C(=O)CCCN2C(=O)c3ccccc3C2=O)cc1`, the activation factor was found to be 1.04 and the activity change, negative = activation was -3.95% (inactive).
Consider `Cc1ccc(/C(N)=N/OC(=O)Oc2ccccc2)cc1`, for which the activation factor stood at 0.99 and the activity change, negative = activation was 1% (inactive).
In the case of `CCOC(=O)c1cccc(NC(=O)Nc2ccc(OCC)cc2)c1`, the activation factor came out at 1.88 and the activity change, negative = activation was -87.6% (inactive).
As for `Cc1ccc(NC(=S)NC2CCSc3ccccc32)cc1` (stereo unspecified), the activation factor came to 1.37 and the activity change, negative = activation was -36.6% (inactive).
`O=C(NC1CCCCCCC1)c1cnccn1`: the activation factor turned out to be 0.972 and the activity change, negative = activation was 2.85% (inactive).
Turning to `COc1ccc2c(CC(=O)OCC(=O)N3CCc4ccccc43)coc2c1`, the activation factor was determined as 0.935 and the activity change, negative = activation was 6.5% (inactive).
On to `COc1cc(NC(=O)C2CCCN(c3ncccn3)C2)cc(OC)c1` (stereo unspecified), for which the activation factor was 1.11 and the activity change, negative = activation is -10.6% (inactive).
For the compound `C#CCOCCOCCOCCNc1nc(N2CCN(C(=O)[C@H](Cc3cc4ccccc4[nH]3)n3cc([C@@H](N)CC(C)C)nn3)CC2)nc(N2CCN(C(=O)[C@H](Cc3cc4ccccc4[nH]3)n3cc([C@@H](N)CC(C)C)nn3)CC2)n1`, the activation factor was found to be 1.61 and the activity change, negative = activation was -60.9% (inactive).
With `CCCCC1=CC2=C(c3ccco3)C(=O)C(C)(OC(=O)c3ccc(OC)cc3)C(=O)C2=CN1Cc1ccc2c(c1)OCO2` (stereo unspecified), the activation factor amounted to 0.503 and the activity change, negative = activation was 49.7% (inactive).
For `Cc1cc(NC(=O)Nc2ccc(Cl)cc2)n(-c2ccccc2)n1` the same measures were 2.07 and -107% (active).
Turning to `FC(F)(F)c1ccc(NC(=S)NCc2ccccc2)cc1`, the activation factor is 1.41 and the activity change, negative = activation is -41% (inactive).
On to `Cc1ccc(S(=O)(=O)NNC(=O)C2CCN(Cc3ccccc3)CC2)cc1`, for which the activation factor was 0.94 and the activity change, negative = activation is 6% (inactive).
In the case of `Cc1ccc(NC(=O)C2CC(=O)n3c(nc4ccccc43)N2)cc1Cl` (stereo unspecified), the activation factor was found to be 2.25 and the activity change, negative = activation was -125% (active).
With `CCOC(=O)CC1(c2ccccc2)CCOC(C)(C)C1` (stereo unspecified), the activation factor is 0.94 and the activity change, negative = activation is 6.05% (inactive).
For the compound `NC(=O)CSCc1cccc(Br)c1`, the activation factor is 1.01 and the activity change, negative = activation was -0.9% (inactive).
Turning to `COc1ccc2[nH]c3c(c2c1)CCN1C(=O)C(CC(=O)NC/C=C(\C)CCC=C(C)C)C[C@H](C(=O)N(C(C)C)C(C)C)[C@@]31C` (stereo partly specified), the activation factor turned out to be 2 and the activity change, negative = activation is -100% (active).
As for `Cn1c(CNC(=O)Nc2cccc(Cl)c2)nnc1SCc1ccccc1`, the activation factor was 1.52 and the activity change, negative = activation is -52% (inactive).
The like results for `O=C(Nc1ccccc1)Nc1ccc2c(c1)CCC2` were, in that order, 1.95 and -94.8% (active).
For `Cc1cc(C)cc(NC(=O)Nc2ccc(-n3ccc(C(F)(F)F)n3)cc2)c1` the same measures were 2.36 and -136% (active).
For `O=C(Nc1ccc(Br)cc1)NC1CCCCCCC1` the same measures were 2.74 and -174% (active).
For `CCOc1ccccc1NC(=O)C1CCCN(C(=O)Nc2ccccc2)C1` (stereo unspecified), the activation factor amounted to 0.961 and the activity change, negative = activation is 3.9% (inactive).
Turning to `O=C1NC2(CCCCC2)C(=O)N1c1ccccc1`, the activation factor stood at 1.08 and the activity change, negative = activation is -7.85% (inactive).
Regarding `O=C1c2cccc3c(N4CCCCC4)ccc(c23)C(=O)N1CCO`, the activation factor was determined as 1.18 and the activity change, negative = activation is -17.9% (inactive).
On to `CCCC(=O)NC(=S)Nc1ccccc1C(F)(F)F`, for which the activation factor was determined as 0.974 and the activity change, negative = activation is 2.55% (inactive).
On to `O=C(Nc1ccccc1)Nc1nc(-c2ccc(F)c(F)c2)cs1`, for which the activation factor was 1.75 and the activity change, negative = activation was -75.4% (inactive).
For `COc1cccc(-c2nn(-c3ccccc3)cc2C(=O)NCC(=O)O)c1` the same measures were 1.08 and -8.2% (inactive).
For `COc1ccccc1CC(=O)N(CCC#N)CCC#N` the same measures were 0.913 and 8.65% (inactive).
Consider `COC(=O)c1ccc(NC(=S)NC2CC3CCC2C3)cc1` (stereo unspecified), for which the activation factor is 1.56 and the activity change, negative = activation is -56% (inactive).
On to `CN(CC(=O)Nc1cccc(Cl)c1)S(=O)(=O)c1ccc2[nH]c(=O)oc2c1`, for which the activation factor came to 0.26 and the activity change, negative = activation was 74.1% (inactive).
For `Cc1oc(-c2ccc3c(c2)OCCO3)cc1C(=O)NC(CCC(=O)O)C(=O)O` (stereo unspecified) the same measures were 0.95 and 5.05% (inactive).
With `CCOc1ccc(OCCCN(C)C)cc1`, the activation factor was found to be 0.976 and the activity change, negative = activation was 2.4% (inactive).
`CCc1ccc(C(C)NC(=S)NCc2ccc(F)cc2)cc1` (stereo unspecified): the activation factor was 1.11 and the activity change, negative = activation was -10.5% (inactive).
Consider `C#CCOCCOCCOCCNc1nc(N2CCN(C(=O)CCCCCCCCCCNC(=O)[C@H](CCCN=C(N)N)n3cc(C[C@@H](C)CC)nn3)CC2)nc(N2CCN(C(=O)CCCCCCCCCCNC(=O)[C@@H]([C@H](C)CC)n3cc(CCCCCN)nn3)CC2)n1`, for which the activation factor is 6.19 and the activity change, negative = activation was -519% (active).
`COc1ccc(-c2nnn(CC(=O)NC3CCCc4ccccc43)n2)cc1OC` (stereo unspecified): the activation factor worked out at 1.06 and the activity change, negative = activation was -5.8% (inactive).
The like results for `C=C(C)Cn1c(=O)c2c(nc3n2CCN3c2cccc(Cl)c2C)n(C)c1=O` were, in that order, 0.924 and 7.6% (inactive).
In the case of `CC(C)C(=O)Nc1nnc(SCC(=O)NCc2cccs2)s1`, the activation factor was found to be 0.976 and the activity change, negative = activation is 2.4% (inactive).
Turning to `CCOC(=O)Cc1cc(=O)n(-c2nc3ccccc3s2)[nH]1`, the activation factor came out at 0.806 and the activity change, negative = activation is 19.4% (inactive).
Take `CCCN1CCN(C(=O)c2cn(CC(C)C)c(=O)c3cc(OC)c(OC)cc23)CC1`: the activation factor amounted to 1.04 and the activity change, negative = activation was -4.4% (inactive).
The like results for `Cn1nnnc1SCC(=O)Nc1ccc(Oc2ccccc2)cc1` were, in that order, 0.952 and 4.85% (inactive).
`CC1(C)N=C(N)NC(Nc2ccccc2)=N1`: the activation factor worked out at 1.04 and the activity change, negative = activation was -4% (inactive).
Consider `COc1ccc(N2CCN(C(=O)Nc3cccc(C(F)(F)F)c3)CC2)cc1`, for which the activation factor stood at 1.14 and the activity change, negative = activation was -14.2% (inactive).
Turning to `C#CCOCCOCCOCCNc1nc(N2CCN(C(=O)CCCCCCCCCCNC(=O)Cn3cc(C[C@@H](C)O)nn3)CC2)nc(N2CCN(C(=O)CCCCCCCCCCNC(=O)[C@@H](CCSC)n3cc(CCO)nn3)CC2)n1`, the activation factor amounted to 1.97 and the activity change, negative = activation was -96.8% (active).
For `Cc1nn(C(C)C)c(C)c1CN1CCC(C(=O)Nc2cccc(-c3cccc(F)c3)c2)CC1` the same measures were 4.89 and -389% (active).
As for `Cn1nnnc1SCC(=O)N1CCN(c2ccc(Cl)cc2)CC1`, the activation factor was 1.06 and the activity change, negative = activation is -5.85% (inactive).
The like results for `Cn1ncc(C#N)c1/N=C/N1CCOCC1` were, in that order, 1.05 and -4.75% (inactive).
On to `CCc1cc(Cn2nc(-c3ccccc3)cc2C(=O)NCc2cccc(Br)c2)on1`, for which the activation factor worked out at 2.8 and the activity change, negative = activation is -180% (active).
For the compound `CCCN=C1N(CC)C[C@@H]2[C@@H]3C(=O)N(Cc4ccccc4)C(=O)[C@@H]3[C@](Cc3ccccc3)(C(=O)OC)N12`, the activation factor was 1.07 and the activity change, negative = activation is -7.35% (inactive).
The like results for `S=C(NCc1ccccc1)NC1CCCc2ccccc21` (stereo unspecified) were, in that order, 1.87 and -86.8% (inactive).
As for `CC(=O)Nc1ccc(S(=O)(=O)Nc2cccc(NC(=O)C(C)(C)C)c2)cc1`, the activation factor worked out at 1.12 and the activity change, negative = activation was -11.8% (inactive).
On to `COc1ccccc1CNC(=O)CCCOc1cc(=O)n(C)c2ccccc12`, for which the activation factor worked out at 0.997 and the activity change, negative = activation is 0.3% (inactive).
As to `CN(C(=O)C1CCOC1)c1nnc(-c2ccncc2)s1` (stereo unspecified), the activation factor was found to be 0.913 and the activity change, negative = activation was 8.65% (inactive).
For `C[C@H](CO)N1C[C@H](C)[C@@H](CN(C)S(=O)(=O)c2ccc(F)cc2)Oc2ccc(NC(=O)Nc3ccc4c(c3)OCO4)cc2C1=O`, the activation factor came to 1.82 and the activity change, negative = activation is -81.6% (inactive).
On to `CCSc1nnc(NC(=O)CCNS(=O)(=O)c2cc(Br)cnc2N)s1`, for which the activation factor was 0.825 and the activity change, negative = activation was 17.4% (inactive).
Take `COc1ccc(CN2CC[C@H]3C=CC[C@@H](C(=O)Nc4ccc(Cl)c(C(F)(F)F)c4)[C@H]3C2=O)cc1OC`: the activation factor came to 2.85 and the activity change, negative = activation is -185% (active).
On to `CC[C@H](C)[C@@H](C(=O)NCCCCCCCCCCC(=O)N1CCN(C(=O)OC(C)(C)C)CC1)n1cc(CCCCN=C(NC(=O)OC(C)(C)C)NC(=O)OC(C)(C)C)nn1`, for which the activation factor turned out to be 2.29 and the activity change, negative = activation was -128% (active).
Turning to `COc1ccccc1NS(=O)(=O)c1cc(NC(=O)Nc2cccc(C)c2)ccc1N1CCCCC1`, the activation factor amounted to 3.78 and the activity change, negative = activation is -278% (active).
Turning to `CC(=O)c1cccc(NC(=O)NC(C)C2CCCO2)c1` (stereo unspecified), the activation factor was 1.12 and the activity change, negative = activation was -12.2% (inactive).
On to `COCCN(CC(=O)NCc1ccc2c(c1)OCO2)C(=O)CCC(=O)Nc1nccs1`, for which the activation factor is 0.99 and the activity change, negative = activation was 1% (inactive).
As for `C[C@H](CO)N1C[C@H](C)[C@@H](CN(C)S(=O)(=O)c2ccc(F)cc2)Oc2ccc(NC(=O)NC3CCCCC3)cc2C1=O`, the activation factor was found to be 2.2 and the activity change, negative = activation was -120% (active).
Turning to `CCN1CCN(C(=O)CN(c2ccccc2C)S(C)(=O)=O)CC1`, the activation factor was found to be 1.04 and the activity change, negative = activation is -3.5% (inactive).
For `COc1cc(NC(=O)NCC2CCN(Cc3ccccc3Cl)CC2)cc(OC)c1OC` the same measures were 2.47 and -148% (active).
Regarding `O=C(Nc1nc(-c2cccs2)cs1)c1ccc(Cl)cc1`, the activation factor is 0.793 and the activity change, negative = activation was 20.7% (inactive).
Take `Cc1ccc(C(=O)NC(Cc2cccc(C(F)(F)F)c2)C(=O)O)cc1` (stereo unspecified): the activation factor was determined as 1.14 and the activity change, negative = activation is -13.9% (inactive).
For `C[C@]12c3[nH]c4ccc(Cl)cc4c3CCN1C(=O)[C@@H](CC(=O)NCc1cccc(C(F)(F)F)c1)C[C@@H]2C(=O)N1CCCCC1`, the activation factor turned out to be 1.26 and the activity change, negative = activation is -26.2% (inactive).
Take `CCOc1ccc(NC(=O)Nc2cc(C)ccc2OC)cc1`: the activation factor was 1.16 and the activity change, negative = activation is -15.9% (inactive).
For `CC(C)(C)c1ccc(NC(=O)Nc2ccc(F)cc2)cc1`, the activation factor turned out to be 1.65 and the activity change, negative = activation was -65.3% (inactive).
Turning to `O=C(OCC1OC2C(Oc3nc(=O)ccn32)C1O)c1ccccc1` (stereo unspecified), the activation factor was found to be 1.02 and the activity change, negative = activation is -1.5% (inactive).
As to `COc1cc(NC(=O)C(Cc2ccccc2)n2cccc2)cc(OC)c1` (stereo unspecified), the activation factor turned out to be 1.12 and the activity change, negative = activation is -12.3% (inactive).
As to `CCc1cc(Cn2nc(-c3ccccc3)cc2C(=O)NCc2cccs2)on1`, the activation factor came out at 1.89 and the activity change, negative = activation is -88.9% (inactive).
With `Cc1ccc(N=C2NC(=O)CS2)cc1`, the activation factor amounted to 0.925 and the activity change, negative = activation was 7.5% (inactive).
Regarding `c1ccc(NC2=NCCCCS2)cc1`, the activation factor came to 1.06 and the activity change, negative = activation was -5.6% (inactive).
The like results for `CCc1cccc(CN2CCC(CNC(=O)Nc3ccc(Cl)cc3)CC2)c1` were, in that order, 1.68 and -67.9% (inactive).
